Data: PubChem BioAssay (EPA / NIEHS)
Inconclusive results are not listed. The source made the active and inactive calls. How the source made its calls: active means hit-call score of the fitted dose curve at least 0.9, where 1 is the maximum; inconclusive means response in the unintended direction; inactive means score below 0.9.

Key:
[1] = biological target: Retinoic acid receptor alpha (Homo sapiens) (UniProt P10276); assay: ATG_RARa_TRANS: Attagene TRANS-FACTORIAL HepG2 Assay for human Retinoic Acid Receptor alpha (RARa) (AID 2283005)
Sequence of Retinoic acid receptor alpha (Homo sapiens) (P10276 whole entry, looked up, the tested form may be a part): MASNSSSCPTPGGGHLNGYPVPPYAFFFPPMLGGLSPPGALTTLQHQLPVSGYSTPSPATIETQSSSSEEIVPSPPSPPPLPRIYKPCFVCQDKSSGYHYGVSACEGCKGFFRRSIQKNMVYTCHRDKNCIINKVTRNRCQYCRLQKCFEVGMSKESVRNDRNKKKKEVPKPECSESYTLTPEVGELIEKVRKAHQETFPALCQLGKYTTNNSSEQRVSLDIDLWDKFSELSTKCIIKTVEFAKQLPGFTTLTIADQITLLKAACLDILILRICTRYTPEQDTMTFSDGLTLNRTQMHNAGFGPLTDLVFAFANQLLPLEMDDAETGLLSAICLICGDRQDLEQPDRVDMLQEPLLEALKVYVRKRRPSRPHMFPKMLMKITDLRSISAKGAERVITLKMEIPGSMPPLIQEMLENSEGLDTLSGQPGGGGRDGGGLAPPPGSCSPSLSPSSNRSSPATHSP
Procedure, shortened: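 HepG2 cells transiently transfected with multiple reporter units expressing chimeric RARα-GAL4 fusion, with GAL4-UAS-driven reporters. After 24 h compound exposure, reporter mRNA induction quantified by RT-PCR and capillary electrophoresis with fluorescent labeling; gain-of-signal fitted relative to DMSO control.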

[2] = biological target: human Retinoic Acid Receptor beta (RARb), RARB (gene 5915) (UniProt P10826); assay: ATG_RARb_TRANS: Attagene TRANS-FACTORIAL HepG2 Assay for human Retinoic Acid Receptor beta (AID 2283004)
Sequence of human Retinoic Acid Receptor beta (RARb), RARB (gene 5915) (P10826 whole entry, looked up, the tested form may be a part): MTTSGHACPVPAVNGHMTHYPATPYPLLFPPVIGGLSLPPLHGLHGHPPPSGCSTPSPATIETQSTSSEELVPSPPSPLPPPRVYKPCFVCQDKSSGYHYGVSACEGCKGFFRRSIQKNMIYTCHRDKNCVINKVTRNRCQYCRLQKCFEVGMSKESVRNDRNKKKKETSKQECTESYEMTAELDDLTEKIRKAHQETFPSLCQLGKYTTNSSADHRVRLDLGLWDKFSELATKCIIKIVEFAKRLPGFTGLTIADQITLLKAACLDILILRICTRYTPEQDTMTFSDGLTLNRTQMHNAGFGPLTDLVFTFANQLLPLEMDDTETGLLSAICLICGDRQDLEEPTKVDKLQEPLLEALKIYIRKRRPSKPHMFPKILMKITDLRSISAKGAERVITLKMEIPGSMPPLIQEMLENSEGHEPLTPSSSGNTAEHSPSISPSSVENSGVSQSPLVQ
Procedure, shortened: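 HepG2, transient MRTU transfection, NR–Gal4 chimera, 24 h treatment; RT-PCR plus CE fluorescence detection of reporter mRNA; gain of signal vs DMSO.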

[3] = biological target: Peroxisome proliferator-activated receptor gamma (Homo sapiens) (UniProt P37231); assay: ATG_PPARg_TRANS: Attagene TRANS-FACTORIAL HepG2 Assay for human Peroxisome Proliferator-activated Receptor-gamma (PPARg) (AID 2283007)
Sequence of Peroxisome proliferator-activated receptor gamma (Homo sapiens) (P37231 whole entry, looked up, the tested form may be a part): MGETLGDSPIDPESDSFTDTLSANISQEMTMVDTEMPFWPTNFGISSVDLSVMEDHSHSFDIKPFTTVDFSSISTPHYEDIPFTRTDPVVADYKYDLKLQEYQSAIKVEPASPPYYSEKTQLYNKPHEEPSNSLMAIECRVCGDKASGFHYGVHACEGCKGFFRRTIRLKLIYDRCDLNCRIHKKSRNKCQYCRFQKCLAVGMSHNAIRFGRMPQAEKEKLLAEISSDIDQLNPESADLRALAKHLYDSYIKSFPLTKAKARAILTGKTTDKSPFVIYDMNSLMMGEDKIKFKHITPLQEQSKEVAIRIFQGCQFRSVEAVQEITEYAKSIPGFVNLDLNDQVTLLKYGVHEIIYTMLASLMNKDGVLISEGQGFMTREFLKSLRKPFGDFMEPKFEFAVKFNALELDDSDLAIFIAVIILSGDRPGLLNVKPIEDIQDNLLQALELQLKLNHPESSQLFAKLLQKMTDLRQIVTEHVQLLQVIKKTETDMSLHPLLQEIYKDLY
Procedure, shortened: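 Chimeric NR-Gal4 transactivation is measured in transiently transfected HepG2 cells by reporter mRNA induction at 24 h. Detection uses RT-PCR with fluorescent labelling and capillary electrophoresis; DMSO defines baseline.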

[4] = biological target: Nuclear receptor subfamily 1 group I member 2 (Homo sapiens) (UniProt O75469); assay: ATG_PXR_TRANS: Attagene TRANS-FACTORIAL HepG2 Assay for human Pregnane X Receptor (PXR) (AID 2283008)
Sequence of Nuclear receptor subfamily 1 group I member 2 (Homo sapiens) (O75469 whole entry, looked up, the tested form may be a part): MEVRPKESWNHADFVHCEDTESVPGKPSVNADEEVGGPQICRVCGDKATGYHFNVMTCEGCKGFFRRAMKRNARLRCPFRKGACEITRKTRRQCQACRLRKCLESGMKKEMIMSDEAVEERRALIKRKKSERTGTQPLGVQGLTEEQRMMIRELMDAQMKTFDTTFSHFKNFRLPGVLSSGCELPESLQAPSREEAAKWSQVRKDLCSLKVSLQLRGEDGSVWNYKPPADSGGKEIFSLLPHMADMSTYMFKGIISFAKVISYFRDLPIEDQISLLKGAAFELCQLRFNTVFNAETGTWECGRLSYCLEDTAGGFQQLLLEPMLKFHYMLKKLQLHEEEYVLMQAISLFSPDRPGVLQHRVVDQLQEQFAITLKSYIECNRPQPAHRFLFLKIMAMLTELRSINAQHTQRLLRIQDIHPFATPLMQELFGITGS
Procedure, shortened: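 HepG2 transfected (FuGene 6) with GAL4-UAS reporter units + PXR-Gal4 chimera; dosed 24 h. Total RNA → oligo(dT) RT → PCR → 6-FAM primer extension → HpaI cut → CE. Gain-of-signal vs DMSO.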

[5] = biological target: human Retinoic Acid Receptor gamma (RARg), RARG (gene 5916) (UniProt P13631); assay: ATG_RARg_TRANS: Attagene TRANS-FACTORIAL HepG2 Assay for human Retinoic Acid Receptor gamma (RARg) (AID 2283009)
Sequence of human Retinoic Acid Receptor gamma (RARg), RARG (gene 5916) (P13631 whole entry, looked up, the tested form may be a part): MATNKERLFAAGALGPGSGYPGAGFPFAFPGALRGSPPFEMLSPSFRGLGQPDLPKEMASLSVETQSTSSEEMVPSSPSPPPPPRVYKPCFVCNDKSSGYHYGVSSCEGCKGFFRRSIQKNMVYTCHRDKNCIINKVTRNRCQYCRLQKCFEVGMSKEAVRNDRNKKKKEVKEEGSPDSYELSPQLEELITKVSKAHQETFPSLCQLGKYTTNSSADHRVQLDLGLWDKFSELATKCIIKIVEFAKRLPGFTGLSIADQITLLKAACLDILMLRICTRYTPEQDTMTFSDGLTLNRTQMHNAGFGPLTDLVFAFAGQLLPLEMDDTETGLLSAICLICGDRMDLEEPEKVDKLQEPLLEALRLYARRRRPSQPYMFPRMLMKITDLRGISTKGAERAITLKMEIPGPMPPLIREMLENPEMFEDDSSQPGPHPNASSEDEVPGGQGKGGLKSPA
Procedure, shortened: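 Gain-of-signal relative to DMSO is reported from fluorescent capillary electrophoresis of RT-PCR reporter products. These came from HepG2 cells expressing transfected RARg-GAL4 chimeras with UAS reporters, harvested 24 h after dosing.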

[6] = biological target: human RAR-related Orphan Receptor beta (RORb), RORB (gene 6096) (UniProt Q92753); assay: ATG_RORb_TRANS: Attagene TRANS-FACTORIAL HepG2 Assay for human RAR-related Orphan Receptor beta (RORb) (AID 2283010)
Sequence of human RAR-related Orphan Receptor beta (RORb), RORB (gene 6096) (Q92753 whole entry, looked up, the tested form may be a part): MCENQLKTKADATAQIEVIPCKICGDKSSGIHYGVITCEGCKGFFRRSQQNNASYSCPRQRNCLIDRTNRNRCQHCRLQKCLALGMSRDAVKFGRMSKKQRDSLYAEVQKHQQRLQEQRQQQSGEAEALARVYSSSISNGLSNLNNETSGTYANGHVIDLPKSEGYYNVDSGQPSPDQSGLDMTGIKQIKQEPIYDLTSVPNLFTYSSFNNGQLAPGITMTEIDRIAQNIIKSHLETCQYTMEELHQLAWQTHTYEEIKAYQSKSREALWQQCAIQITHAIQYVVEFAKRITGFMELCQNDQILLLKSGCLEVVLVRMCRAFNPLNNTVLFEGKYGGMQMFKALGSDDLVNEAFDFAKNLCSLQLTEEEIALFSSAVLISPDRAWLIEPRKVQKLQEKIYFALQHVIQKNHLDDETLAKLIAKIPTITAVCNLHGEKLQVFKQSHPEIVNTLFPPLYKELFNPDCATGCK
Procedure, shortened: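 Multiplexed transcription-factor reporter assay: HepG2 cells transiently carrying NR-Gal4/GAL4-UAS constructs, 24 h treatment, mRNA quantified by RT-PCR plus capillary electrophoresis fluorescence; activity scored as induction over DMSO.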

## CCCC(=O)OCc1ccccc1
[1]
  outcome: inactive

## C[Si](C)O[Si](C)(C)O[Si](C)(C)O[Si](C)C
[2]
  outcome: inactive
[3]
  outcome: inactive
[4]
  outcome: inactive
[5]
  outcome: inactive

## C=C(C)CCO
[2]
  outcome: inactive
[4]
  outcome: inactive
[5]
  outcome: inactive
[6]
  outcome: inactive

## Cn1c(=O)[nH]c2ncn(C)c2c1=O
[1]
  outcome: inactive
[4]
  outcome: inactive
[5]
  outcome: inactive
[6]
  outcome: inactive

## C=C[Si](C)(C)O[Si](C)(C)C=C
[2]
  outcome: inactive
[5]
  outcome: inactive

## C=C(C)[C@H]1CC=C(C)CC1
[4]
  outcome: inactive
[5]
  outcome: inactive

## O=C(/C=C/C=C/c1ccc2c(c1)OCO2)N1CCCCC1
[3]
  AC50: 6.43 µM (active)
[4]
  AC50: 0.893 µM (active)

## O=CN1CCCCC1
[1]
  outcome: inactive

## O=Cc1ccc(CO)o1
[1]
  outcome: inactive

## NNC(=O)c1cccc(C(=O)NN)c1
[4]
  outcome: inactive
[5]
  outcome: inactive

## COC(=O)c1cc(Cl)ccc1[N+](=O)[O-]
[3]
  AC50: 19.7 µM (active)

## c1cc(N(CC2CO2)CC2CO2)ccc1OCC1CO1 (stereo not given)
[3]
  outcome: inactive
[5]
  outcome: inactive

## COC(=O)C1=C(C)NC(C)=C(C(=O)OCC(C)C)C1c1ccccc1[N+](=O)[O-] (stereo not given)
[3]
  AC50: 6.19 µM (active)

## CC1=CC[C@H](C(C)C)C=C1
[3]
  AC50: 27.9 µM (active)
[4]
  AC50: 0.822 µM (active)

## CCCCC(CC)CCC(CC(C)C)OS(=O)(=O)O (stereo not given)
[3]
  AC50: 36.6 µM (active)
[4]
  AC50: 5.35 µM (active)
[6]
  outcome: inactive

## CC1=CC[C@H]2C[C@@H]1C2(C)C
[3]
  outcome: inactive
[4]
  outcome: inactive

## CCCCCc1ccc(Cl)cc1
[3]
  outcome: inactive
[4]
  outcome: inactive

## O=C1CCCC1
[2]
  outcome: inactive
[5]
  outcome: inactive
[6]
  outcome: inactive

## C=CC(=O)NC(C)(C)CS(=O)(=O)O
[1]
  outcome: inactive
[3]
  outcome: inactive

## Cc1c(C)c([N+](=O)[O-])c(C(C)(C)C)c([N+](=O)[O-])c1C
[2]
  outcome: inactive
[3]
  outcome: inactive
[4]
  AC50: 2 µM (active)
[5]
  outcome: inactive
